Assay results from PubChem BioAssay (NCATS).
Values joined by “and” are separate entries in the source; they are usually repeats but may differ in a detail not shown here. Identical values can stand only once. Inconclusive results are not listed. Active and inactive are the calls of the source. Calls come from the whole dose curve; as a rule, active = well fitted curve in the direction sought with a large enough effect; inconclusive = small, poorly fitted or top-dose-only effect, or another doubt; inactive = no such curve, though single readings can be large; an effect the other way counts as inactive or inconclusive.

Assay: qHTS of pediatric cancer cell lines to identify multiple opportunities for drug repurposing: Confirmatory screen for Rh41 cells (AID 1347123);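 note: 48 h compound exposure; nearly all actives have a fitted effect of over 60% in size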;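 for activity change, negative = cytotoxic: plate controls were DMSO for no effect and bortezomib for full effect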
Details: Rh41 rhabdomyosarcoma cells, viability/cytotoxicity qHTS; series mostly up to 45.9 µM; activity change, negative = cytotoxic: at the top concentration
Outline: (§1)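 Cells (500-1,000/well) rested 5 h, then received compounds for 48 h; metabolically active cells were measured by CellTiter-Glo luminescence. Final concentrations spanned up to 46 µM (MIPE, 11-point) or 0.59 nM-46 µM (NPC, 8-point) in primary screens, 11-point in follow-ups.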
Potency is the fitted concentration of half-maximal effect.

SMILES	Potency	activity change, negative = cytotoxic
C[C@H]1O[C@@H](O[C@H]2[C@@H](O)C[C@H](O[C@H]3[C@@H](O)C[C@H](O[C@H]4CC[C@@]5(C)[C@H](CC[C@@H]6[C@@H]5CC[C@]5(C)[C@@H](C7=CC(=O)OC7)CC[C@]65O)C4)O[C@@H]3C)O[C@@H]2C)C[C@H](O)[C@@H]1O	73.7 nM (active)	–
O=P1(NCCCl)OCCCN1CCCl (configuration not stated)	–	0% (inactive)
CC(C)CC(N(C)C)C1(c2ccc(Cl)cc2)CCC1 (configuration not stated)	–	-11.3% (inactive)
C[C@@H]1O[C@@H](O[C@H]2C[C@@H](O)[C@]3(CO)[C@H]4[C@H](O)C[C@]5(C)[C@@H](C6=CC(=O)OC6)CC[C@]5(O)[C@@H]4CC[C@]3(O)C2)[C@H](O)[C@H](O)[C@H]1O	46.5 nM (active) and 39.8 nM (active)	–
C[C@@H]1[C@@H](C(=O)C[C@H]2O[C@@H]3O[C@]4(C)CC[C@@H]5[C@H](C)CC[C@@H]([C@H]2C)[C@@]35OO4)O[C@@H]2O[C@]3(C)CC[C@H]4[C@H](C)CC[C@@H]1[C@@]24OO3	928 nM (active)	–
O=c1[nH]c2ccccc2n1CCCN1CCC(n2c(=O)[nH]c3cc(Cl)ccc32)CC1	16500 nM (active)	–
C[C@@H]1[C@@H](CC(C[C@H]2O[C@@H]3O[C@]4(C)CC[C@@H]5[C@H](C)CC[C@@H]([C@H]2C)[C@@]35OO4)C[S+](=O)([O-])c2ccc(COC(=O)N(C)C)cc2)O[C@@H]2O[C@]3(C)CC[C@H]4[C@H](C)CC[C@@H]1[C@@]24OO3 (some centres not stated)	82.7 nM (active)	–
Cc1sc2c(c1C)C(c1ccc(Cl)cc1)=N[C@@H](CC(=O)OC(C)(C)C)c1nnc(C)n1-2	–	19.4% (inactive)

Assay: qHTS of pediatric cancer cell lines to identify multiple opportunities for drug repurposing: Confirmatory screen for RD cells (AID 1347124);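 note: cells exposed to compound for 48 h before viability readout; nearly all actives have a fitted effect of over 65% in size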; for activity change, negative = cytotoxic: % is set by controls: 0 for no effect and ±100 for the full control effect
Details: RD rhabdomyosarcoma cell viability; series mostly up to 45.9 µM; activity change, negative = cytotoxic: at the top concentration
Excerpt: Drug repurposing or repositioning has been offered as a strategy for drug development in oncology programs. This approach has special potential for childhood cancers and other rare or orphan diseases, where the expected return on new drug development has been a disincentive to pharmaceuticals.
In this project we exploit the poly-pharmacology of drugs to discover new indications via phenotypic screening of a panel of 19 well-characterized cell lines derived from solid tumors seen in children and adolescents. The goal is to identify approved drugs with previously unrecognized anticancer properties that has the potential to reveal new mechanisms and biological processes involved in carcinogenesis or drug resistance. We employed a titration-based paradigm (quantitative high-throughput screening or qHTS), where all compounds were tested at multiple concentrations for their effect on cell viability. Concentration-response curves (CRCs) were derived directly from the primary screen, and both potency and efficacy values were used to identify compounds with robust bioactivity profiles. We screened the NIH Chemical Genomics Center (NCGC) Pharmaceutical Collection (NPC) and Mechanism Interrogation Plate (MIPE) small molecule collections of approved and investigational compounds against these cell lines; and measured metabolically active cells after 48 hours of compound treatment as a proxy for cell viability.
Assay Submitter: Nathalia J. Martinez, National Center for Advancing Translational Sciences, National Institutes of Health, Rockville, MD, USA; email: natalia.martinez@nih.gov
[1] Shen, M et al. Quantitative high-throughput phenotypic screening of pediatric cancer cell lines identifies multiple opportunities for drug repurposing. Oncotarget 2017 Dec 19;9(4):4758-4772. PMID 29435139.
The cells were obtained from University of North Carolina (UNC), Pediatric Preclinical Testing Program (PPT), and Coriell Institute (CI).
qHTS cell viability assay:
Cells were assayed in growth media at a density of 500-1,000 cells/well. Five microliters of cells were dispensed into 1,536-well, white, solid-bottom, TC-treated plates (Greiner Bio One) using a multidrop dispenser and incubated at 37 degrees C, 5% CO2, under a humidified atmosphere for 5 hours. Twenty-three nanoliters of compounds and controls (neutral control DMSO or positive control bortezomib at final concentration of 2.3 µM) were subsequently transferred by Kalypsys pintool. For primary screens, the MIPE collection was tested at 11-point dilutions (final concentrations range from 0.78 nM to 46 µM) and the NPC collection at 8-point dilutions (final concentrations range from 0.59 nM to 46 µM). Compounds tested in follow-up screens were assayed at 11-point dilutions. Cells were incubated for 48 hours, followed by addition of 3 µL of CellTiter-Glo (Promega). After a 15 min incubation at room temperature, samples were analyzed for luminescence intensity using a ViewLux High-throughput CCD imager equipped with clear filters.

SMILES	Potency	activity change, negative = cytotoxic
C[C@H]1O[C@@H](O[C@H]2[C@@H](O)C[C@H](O[C@H]3[C@@H](O)C[C@H](O[C@H]4CC[C@@]5(C)[C@H](CC[C@@H]6[C@@H]5CC[C@]5(C)[C@@H](C7=CC(=O)OC7)CC[C@]65O)C4)O[C@@H]3C)O[C@@H]2C)C[C@H](O)[C@@H]1O	104 nM (active)	–
C=C(C)[C@H]1Cc2c(ccc3c2O[C@@H]2COc4cc(OC)c(OC)cc4[C@@H]2C3=O)O1	–	-51.5% (inactive)
O=P1(NCCCl)OCCCN1CCCl (configuration not stated)	–	9.88% (inactive)
C[C@@H]1O[C@@H](O[C@H]2C[C@@H](O)[C@]3(CO)[C@H]4[C@H](O)C[C@]5(C)[C@@H](C6=CC(=O)OC6)CC[C@]5(O)[C@@H]4CC[C@]3(O)C2)[C@H](O)[C@H](O)[C@H]1O	117 nM (active)	–
C[C@@H]1[C@@H](C(=O)C[C@H]2O[C@@H]3O[C@]4(C)CC[C@@H]5[C@H](C)CC[C@@H]([C@H]2C)[C@@]35OO4)O[C@@H]2O[C@]3(C)CC[C@H]4[C@H](C)CC[C@@H]1[C@@]24OO3	737 nM (active)	–
Cn1c(CCCC(=O)O)nc2cc(N(CCCl)CCCl)ccc21	–	11.1% (inactive)

Assay: qHTS of pediatric cancer cell lines to identify multiple opportunities for drug repurposing: Confirmatory screen for Rh18 cells (AID 1347125); note: nearly all actives have a fitted effect of over 55% in size; for activity change, negative = cytotoxic: % is set by controls: 0 for no effect and ±100 for the full control effect
Details: Rh18 rhabdomyosarcoma cells, viability; series mostly up to 45.9 µM; activity change, negative = cytotoxic: at the top concentration
Outline: as §1

SMILES	activity change, negative = cytotoxic	Potency
COC[C@@H](NC(C)=O)C(=O)NCc1ccccc1	15.8% (inactive)	–
O=P1(NCCCl)OCCCN1CCCl (configuration not stated)	10.5% (inactive)	–
CC(C)CC(N(C)C)C1(c2ccc(Cl)cc2)CCC1 (configuration not stated)	–	20.8 µM (active)
C[C@@H]1[C@@H](C(=O)C[C@H]2O[C@@H]3O[C@]4(C)CC[C@@H]5[C@H](C)CC[C@@H]([C@H]2C)[C@@]35OO4)O[C@@H]2O[C@]3(C)CC[C@H]4[C@H](C)CC[C@@H]1[C@@]24OO3	-14.7% (inactive)	–
Cn1c(CCCC(=O)O)nc2cc(N(CCCl)CCCl)ccc21	-6.06% (inactive)	–
O=c1[nH]c2ccccc2n1CCCN1CCC(n2c(=O)[nH]c3cc(Cl)ccc32)CC1	–	9.27 µM (active)

Assay: qHTS of pediatric cancer cell lines to identify multiple opportunities for drug repurposing: Confirmatory screen for Rh30 cells (AID 1347126); note: nearly all actives have a fitted effect of over 55% in size; for activity change, negative = cytotoxic: % is set by controls: 0 for no effect and ±100 for the full control effect
Details: Rh30 rhabdomyosarcoma cell viability; series mostly up to 45.9 µM; activity change, negative = cytotoxic: at the top concentration
Outline: as §1

SMILES	Potency	activity change, negative = cytotoxic
C[C@H]1O[C@@H](O[C@H]2[C@@H](O)C[C@H](O[C@H]3[C@@H](O)C[C@H](O[C@H]4CC[C@@]5(C)[C@H](CC[C@@H]6[C@@H]5CC[C@]5(C)[C@@H](C7=CC(=O)OC7)CC[C@]65O)C4)O[C@@H]3C)O[C@@H]2C)C[C@H](O)[C@@H]1O	0.329 µM (active)	–
C=C(C)[C@H]1Cc2c(ccc3c2O[C@@H]2COc4cc(OC)c(OC)cc4[C@@H]2C3=O)O1	–	-8.95% (inactive)
O=P1(NCCCl)OCCCN1CCCl (configuration not stated)	–	10.8% (inactive)
C[C@@H]1O[C@@H](O[C@H]2C[C@@H](O)[C@]3(CO)[C@H]4[C@H](O)C[C@]5(C)[C@@H](C6=CC(=O)OC6)CC[C@]5(O)[C@@H]4CC[C@]3(O)C2)[C@H](O)[C@H](O)[C@H]1O	0.165 µM (active)	–
C[C@@H]1[C@@H](C(=O)C[C@H]2O[C@@H]3O[C@]4(C)CC[C@@H]5[C@H](C)CC[C@@H]([C@H]2C)[C@@]35OO4)O[C@@H]2O[C@]3(C)CC[C@H]4[C@H](C)CC[C@@H]1[C@@]24OO3	13.1 µM (active)	–
O=c1[nH]c2ccccc2n1CCCN1CCC(n2c(=O)[nH]c3cc(Cl)ccc32)CC1	7.37 µM (active)	–
C[C@@H]1[C@@H](CC(C[C@H]2O[C@@H]3O[C@]4(C)CC[C@@H]5[C@H](C)CC[C@@H]([C@H]2C)[C@@]35OO4)C[S+](=O)([O-])c2ccc(COC(=O)N(C)C)cc2)O[C@@H]2O[C@]3(C)CC[C@H]4[C@H](C)CC[C@@H]1[C@@]24OO3 (some centres not stated)	4.65 µM (active)	–
